Test results as given in PubChem BioAssay AID1942 (Johns Hopkins Ion Channel Center, 2009).
About 580 (24%) of roughly 2,400 compounds were called active. Not all results are given here. Values without a mark were called inactive.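 Rule for the calls: active = activity change at or above the mean plus 3 SD of buffer wells without dofetilide, per plate; inactive = the rest.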

molecular target: Potassium voltage-gated channel subfamily KQT member 2 (Rattus norvegicus) (UniProt O88943); experiment: rat KCNQ2 channel activation by compounds alone, confirmation, counter-screen for hERG block protector project, cell-based, CHO, FluxOR thallium flux (AID 1942); conditions: CHO-KCNQ2 cells, FluxOR thallium flux fluorescence; at 10 µM; hits give high values;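 note: normalized value minus buffer-control mean plus three SD of buffer wells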
Sequence (O88943 whole entry, looked up): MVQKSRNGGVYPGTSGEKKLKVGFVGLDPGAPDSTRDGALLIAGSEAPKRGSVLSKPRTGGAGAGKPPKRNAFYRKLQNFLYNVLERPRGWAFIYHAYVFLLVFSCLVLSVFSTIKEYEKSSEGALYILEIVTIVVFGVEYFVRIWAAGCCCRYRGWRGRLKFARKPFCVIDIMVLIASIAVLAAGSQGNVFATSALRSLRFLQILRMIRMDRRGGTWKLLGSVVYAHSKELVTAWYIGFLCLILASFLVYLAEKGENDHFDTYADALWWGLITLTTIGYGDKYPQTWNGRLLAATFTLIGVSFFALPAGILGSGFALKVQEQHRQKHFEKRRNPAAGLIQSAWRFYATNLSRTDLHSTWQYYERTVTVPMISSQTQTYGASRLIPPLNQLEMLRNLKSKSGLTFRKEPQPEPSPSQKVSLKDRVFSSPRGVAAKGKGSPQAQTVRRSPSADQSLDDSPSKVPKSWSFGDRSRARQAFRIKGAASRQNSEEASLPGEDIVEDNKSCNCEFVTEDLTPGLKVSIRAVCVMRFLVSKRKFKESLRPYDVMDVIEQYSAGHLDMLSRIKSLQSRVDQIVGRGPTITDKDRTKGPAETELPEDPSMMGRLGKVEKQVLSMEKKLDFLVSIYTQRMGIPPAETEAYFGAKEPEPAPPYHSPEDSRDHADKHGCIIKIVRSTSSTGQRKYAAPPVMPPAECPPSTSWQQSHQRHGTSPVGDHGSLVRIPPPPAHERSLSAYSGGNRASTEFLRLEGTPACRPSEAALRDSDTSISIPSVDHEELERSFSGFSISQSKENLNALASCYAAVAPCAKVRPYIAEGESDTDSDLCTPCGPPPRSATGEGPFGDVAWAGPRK

For `CCOC(=O)C1=NN(C(=O)c2ccc(C)cc2)C(O)(c2ccc(Cl)cc2)C1` (centres undefined), the activity change, less the hit threshold was 88.1% (active).
With `CCOC(=O)C1=NN(C(=O)c2ccccc2)C(O)(c2ccc(C)cc2)C1` (centres undefined) the activity change, less the hit threshold was 2.6% (active).
`CC(C)CC(=O)Nc1ccc2c3c(cccc13)CC2` was tested, and the activity change, less the hit threshold was 44.7% (active).
With `Cc1cc(Cl)c(S(=O)(=O)N2CCSCC2)cc1OCC(=O)NC1CCCCC1` the activity change, less the hit threshold was 57.4% (active).
For `O=C(Nc1nc2c(Br)cc(Br)cc2c(=O)s1)C1CCC1`, the activity change, less the hit threshold was 9.5% (active).
`COc1ccc(-c2nc(=S)c3ccc4ccccc4c3[nH]2)cc1` was tested, and the activity change, less the hit threshold was 51.5% (active).
`Cc1ccc2nc(NC(=S)NC(=O)c3cccs3)sc2c1` was tested, and the activity change, less the hit threshold was 5.5% (active).
With `O=C(NC(=S)Nc1nc2ccccc2s1)c1cccs1` the activity change, less the hit threshold was 7.1% (active).
`O=C(CC1CCCC1)Nc1ccc2c(c1)CCC2` was tested, and the activity change, less the hit threshold was 54.5% (active).
With `COc1cccc(C=NCCCN=Cc2cccc(OC)c2O)c1O` the activity change, less the hit threshold was 6% (active).
`COc1cccc(C=Nc2cc(C)cc(C)c2)c1O` was tested, and the activity change, less the hit threshold was 10% (active).

Compared with `O=C(CSc1nc2cc(Cl)ccc2s1)c1cc2ccccc2o1`, `O=C(CSc1nnc(SCc2ccccc2)s1)N/N=C/c1ccc(Cl)cc1Cl` is lower in activity change, less the hit threshold: -2% for the first, -22.9% for the second.

Compared with `CN1C(=O)C2(OCC(C)([N+](=O)[O-])CO2)c2ccccc21` (centres undefined), `CCN1C(=O)C2(/C(=C(\O)c3ccc4c(c3)OCCO4)C(=O)C(=O)N2CCCOC)c2ccccc21` (centres undefined) is lower in activity change, less the hit threshold: -9.8% for the first, -12.7% for the second.

Going from `CC1=C(C#N)C(Nc2cc(C)ccn2)(C(F)(F)F)C(=O)N1` (centres undefined) to `Cc1ccc(C)c(NC(=S)c2nc3ccccc3s2)c1`, the activity change, less the hit threshold rises from -18.4% to -7.6%.

First: CSc1nc2c(c(=O)[nH]1)C(c1ccccc1Cl)CC(=O)N2 (centres undefined)
Second: CN1N=C(C(=O)N2CCc3c([nH]c4ccccc34)C2c2c(F)cccc2Cl)CCC1=O (centres undefined)
The activity change, less the hit threshold of the first is higher: -20.4% for the first, -22.4% for the second.

Compared with `Cc1cc(C(=O)NP(=O)(N2CCOCC2)N2CCOCC2)c(C)n1-c1ccc(Br)cc1`, `CC(C)Oc1ccc(CNC(=O)C2CCN(C(=O)N3CCOc4ccccc43)CC2)cc1` is higher in activity change, less the hit threshold: -22% for the first, -20.2% for the second.

Compared with `O=C1c2ccccc2C(=O)N1c1cccnc1`, `Cn1ccnc1C(O)c1cccc(OCc2ccccc2)c1` (centres undefined) is lower in activity change, less the hit threshold: -14.6% for the first, -25.3% for the second.

Compared with `CC(=O)c1ccc2c3c(cccc13)CC2`, `CC(C)C(=O)Nc1ccc2c(c1)Cc1cc(NC(=O)C(C)C)ccc1-2` is lower in activity change, less the hit threshold: -12.7% for the first, -17.9% for the second.

Going from `COc1cc(C(=O)NCc2ccc(-c3nc4ccccc4o3)cc2)cc(OC)c1OC` to `COc1ccc(-c2csc(NC(=S)NC(=O)c3cccs3)n2)cc1OC`, the activity change, less the hit threshold rises from -13.9% to -5.3%.

First: Cc1cc(=O)[nH]c(SCC(=O)NC2CCCCC2)n1
Second: Cc1cc(Cl)c(S(N)(=O)=O)cc1OCC(=O)NC1CCCCC1
The activity change, less the hit threshold of the first is lower: -14.4% for the first, -7.9% for the second.

First: COC(=O)c1cc(S(=O)(=O)NCC2CCN(Cc3cc(C)ccc3C)CC2)c[nH]1
Second: CC1CCCC(C)N1S(=O)(=O)c1ccc(NC(=O)CCn2cnc3ccccc3c2=O)cc1 (centres undefined)
The activity change, less the hit threshold of the first is lower: -11.5% for the first, -11.1% for the second.

Going from `C/C(=N\O)C1CC(CC(=O)O)C1(C)C` (centres undefined) to `C/C(CCC12CC3CC(CC(C3)C1)C2)=N\NC(N)=S`, the activity change, less the hit threshold falls from -14.4% to -17.2%.

Going from `CN(CC(=O)Nc1ccc(Cl)cc1)C(=O)c1cccc(S(=O)(=O)NCc2ccccc2)c1` to `O=C(CC1NC(=O)NC1=O)Nc1ccccc1` (centres undefined), the activity change, less the hit threshold falls from -17.3% to -21.4%.

Compared with `O=C(Nc1cccc(Br)c1)C1CCCC1`, `O=C(Nc1nnc(SCC(=O)N2CCCCC2)s1)C1CCCCC1` is lower in activity change, less the hit threshold: -12.2% for the first, -14.2% for the second.

Going from `Cc1cc(=O)oc2c3c(cc(OCC(=O)N[C@@H](Cc4ccccc4)C(=O)O)c12)OC(C)(C)CC3` to `Cc1ccc(C(C(=O)NC(C)(C)C)N(Cc2cccnc2)C(=O)C(=O)NC2CCCCC2)o1` (centres undefined), the activity change, less the hit threshold falls from -6.7% to -14.6%.

First: COc1ccc(-n2c(=S)[nH]c3ccccc3c2=S)cc1
Second: COc1cccc(/C=N/Nc2nc3ccccc3[nH]2)c1O
The activity change, less the hit threshold of the first is lower: -7.3% for the first, -3.2% for the second.

Compared with `COc1cccc(C2C3=C(N=c4s/c(=C\c5ccc(OCC(=O)O)cc5)c(=O)n42)c2ccccc2CC3)c1` (centres undefined), `O=C(NC(=S)Nc1nc(-c2ccccc2)cs1)c1cccs1` is higher in activity change, less the hit threshold: -38.5% for the first, -22.7% for the second.

Going from `COc1ccc(-c2csc(NC(=S)NC(=O)c3cccs3)n2)cc1Br` to `CCc1ccc2nc(NC(=O)c3cc(C)on3)sc2c1`, the activity change, less the hit threshold rises from -20.8% to -6.5%.

Going from `CC(C)CC1C(C#N)=C(N)Oc2n[nH]c(-c3cccs3)c21` (centres undefined) to `COc1cccc(C=NCC(C)N=Cc2cccc(OC)c2O)c1O` (centres undefined), the activity change, less the hit threshold rises from -12.4% to -2.9%.

First: CCOc1cccc(/C=N/NC(=O)c2ccc3c(c2)OCCO3)c1O
Second: COC(=O)c1cccc(/C=N/NC(N)=S)c1O
The activity change, less the hit threshold of the first is lower: -18.5% for the first, -2.4% for the second.
